# High-throughput results deposited in PubChem by several laboratories.
# This is a sample that favours compounds with a hit; in the whole collection about 4.2% have one here.
# FBA Mtb inh = Mtb fructose-bisphosphate aldolase inhibition. AID 588726. 360,000 tested, 2.3% active. purified M. tuberculosis FBA, fluorescence read-out. inhibition, % at 1 µM. P9WQA3; in the data active = inhibition above about 27%;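 also: 0% = vehicle and 100% = reference inhibitor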
# RecA splice inh = Mtb RecA intein splicing inhibition; P9WHJ3; cell-free RecA intein splicing, fluorescence; inhibition, % (no concentration beside the values); 290,000 tested, 0.75% active; in the data active = inhibition above about 30%;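 also: 0% = vehicle wells and 100% = reference inhibitor control wells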
# Mtb betalactam = beta-lactam sensitization of Mtb H37Rv. M. tuberculosis H37Rv growth with meropenem, percent inhibition. inhibition, % at 25 µM. 330,000 tested, 0.27% active; call rule not given here;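 also: growth measured after seven days incubation then overnight dye step; 0% = bacteria only wells and 100% = bacteria with antibiotic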
# GDH-TPI counter-1 = GDH-TPI coupled enzyme inhibition counter-screen; GDH-TPI coupled enzyme counterscreen, NADH absorbance; inhibition, % at 4.8 µM; 360,000 tested, 1.2% active;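 also: 0% = DMSO wells and 100% = wells lacking the enzyme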
# CCHF vOTU inh = CCHFV vOTU protease inhibition; inhibition, % at 11.5 µM; Pep-AMC fluorescence; 370,000 tested, 0.55% active; also: 0% = vehicle wells with enzyme and 100% = no enzyme wells
# Mtb FBA inh conf = confirmation of M. tuberculosis fructose-bisphosphate aldolase inhibitors; shares compounds with FBA Mtb inh; purified M. tuberculosis FBA, fluorescence read-out; inhibition, % at 1 µM; 5,600 tested, 78% active; AID 651616; in the data active = inhibition above about 27%;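 also: 0% = vehicle wells and 100% = reference inhibitor wells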
# GDH-TPI counter-2 = GDH-TPI inhibition counter-screen for FBA inhibitors. GDH-TPI coupled enzyme counterscreen, fluorescence. inhibition, % at 1 µM. shares compounds with FBA Mtb inh. 5,600 tested, 81% active; in the data active = inhibition above about 10%
# An asterisk follows results filed as active; / = no result given; + = active, no number. Rule as the data show it, unless noted: active = inhibition above about 30%; inactive = the rest.
SMILES,FBA Mtb inh,RecA splice inh,Mtb betalactam,GDH-TPI counter-1,CCHF vOTU inh,Mtb FBA inh conf,GDH-TPI counter-2
CC(C)COC(=O)C(C)Nc1n[nH]c(=S)[nH]c1=O (stereo unspecified),53*,-3,0,11,3,4,-3
CC1(c2nnnn2C2CCCCC2)CCCC(=O)N1CCc1ccc(O)cc1 (stereo unspecified),/,/,/,/,-9,/,/
CC(C)Cn1c(-c2cccs2)nc2ccccc21,51*,/,1,5,2,+,152*
COc1ccc(Cc2c(-c3ccc(OC)c(OC)c3)nc3ccc(C)cn23)c(C)c1,31*,/,/,/,-7,54*,43*
O=C1c2ccccc2C(=O)N1c1nc2nccc(-c3ccccc3)n2n1,32*,3,-7,8,-4,31*,35*
Cc1cccc2cc(C#N)c(NCCNC(=O)c3ccccc3)nc12,40*,/,/,13,-38,+,+
Cc1cc(C)nc(-n2ncc3c2CC(c2cccc(Cl)c2)CC3=O)n1 (stereo unspecified),29*,0,0,16,7,75*,56*
COC[C@H]1CCCN1c1cccc2c1S(=O)(=O)N1CC[C@H](C1)O2,/,/,/,/,1,/,/
Cn1cc(-c2ccc(C(=O)NCc3cccc(Cl)c3)c3occc23)cn1,42*,/,/,1,4,2,-3
c1ccc2c(-c3cnc4cccnn34)cncc2c1,40*,/,/,16,-40,188*,106*
CN(C)CCNc1oc(-c2cccc(Cl)c2)nc1C#N,57*,0,5,1,-35,20,11*
O=C(CCN1C(=O)S/C(=C/c2ccccc2)C1=O)Nc1ccc(C(=O)O)c(O)c1,-1,5,95,25,11,/,/
COC(=O)C1CN(Cc2cn(Cc3ccc(Cl)cc3)nn2)CCS(=O)(=O)N1Cc1ccc(Cl)cc1 (stereo unspecified),/,/,/,/,1,/,/
O=C(c1cccs1)n1ccc2ccc(-c3ccc4ccn(Cc5ccccc5)c4c3)cc21,/,/,/,/,8,/,/
CN(C)CCNC(=O)c1cccn(Cc2cc(C(F)(F)F)cc(C(F)(F)F)c2)c1=O,61*,-1,-2,12,-11,2,-2
Cn1cncc1C#Cc1ccc2cc(CCO)oc(=O)c2c1,34*,/,0,17,-7,+,+
COc1ccc2c(c1)c1c(c(=O)n(-c3ccc(C)cc3)c(=O)n1CC(=O)NCC1CCCO1)n2C (stereo unspecified),29*,/,/,-15,-23,38*,27*
COC(=O)C1CN(Cc2cn(Cc3ccc(C)cc3)nn2)CCS(=O)(=O)N1Cc1ccc(F)cc1 (stereo unspecified),/,/,/,/,5,/,/
COc1ccc2c(COC(=O)c3ccc(C)c(S(=O)(=O)N4CCOCC4)c3)cc(=O)oc2c1,22,/,/,8,-6,/,/
CC(=O)Nc1ccc2c(c1)C(=O)c1ccccc1C2=O,-3,1,-1,8,4,/,/
Cn1c(=O)c2cc(NC(=S)NC3CC3)ccc2n1C/C=C/c1ccccc1,34*,/,/,7,-7,70*,54*
CCOC(=O)c1[nH]c2ccc(OCC)cc2c1NC(=O)CN1CCCC(C)C1 (stereo unspecified),38*,-1,1,8,-6,49*,47*
CC(=O)CC[C@@H]1CC[C@]2(CCCN(C(=O)C3CCCCC3)C2)O1,/,/,/,/,0,/,/
C=CCn1c(SCC(=O)Nc2sc(C)c(C)c2C(=O)OCC)nnc1-c1sc(N)nc1C,-1,-3,-1,11,-3,/,/
CC(C)c1nc(C(N)=O)c2[nH]c(=O)n(-c3ccc(F)cc3)c2n1,32*,-3,-6,19,-15,+,+
COC(=O)c1cc(OC)c(OC)cc1NC(=S)Nc1cccc(Cl)c1,-7,1,-1,5,1,/,/
Cc1cc(OC[C@@H](O)CN2CCC(C(O)(c3ccccc3)c3ccccc3)CC2)ccc1Br,/,/,/,/,14,/,/
O=C(N/N=C/c1ccc(F)cc1)c1cc(-c2ccccn2)nc2ccccc12,-2,/,/,14,-14,/,/
COc1ccc(N2CCN(C(=O)COc3ccc4c(C)cc(=O)oc4c3C)CC2)cc1,3,-2,3,5,8,/,/
CC(C)CNC(=O)C1CSCCS(=O)(=O)N1Cc1ccccc1 (stereo unspecified),/,/,/,/,3,/,/
